About 800 (0.36%) of roughly 220,000 compounds were called active.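 Rule for the calls: active = inhibition above about 30% (limit read from the data); inactive = the rest.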 Shown is part of a subset that was picked to be rich in actives.
Biological target: Eukaryotic translation initiation factor 4E (Mus musculus) + Eukaryotic translation initiation factor 4 gamma 1 (Homo sapiens) (UniProt P63073+Q04637)
Assay: eIF4E–eIF4G protein interaction inhibitors, primary screen, biochemical, uHTS, TR-FRET, eIF4GI fragment (AID 782);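 note: 0% = full FRET control wells and 100% = background wells lacking eIF4GI fragment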
Conditions: TR-FRET eIF4E-eIF4GI(517-606) binding, 2 h; at 21.7 µM; hits give high values

Sequence of Eukaryotic translation initiation factor 4E (Mus musculus) + Eukaryotic translation initiation factor 4 gamma 1 (Homo sapiens) (P63073 whole entry, looked up, the tested form may be a part): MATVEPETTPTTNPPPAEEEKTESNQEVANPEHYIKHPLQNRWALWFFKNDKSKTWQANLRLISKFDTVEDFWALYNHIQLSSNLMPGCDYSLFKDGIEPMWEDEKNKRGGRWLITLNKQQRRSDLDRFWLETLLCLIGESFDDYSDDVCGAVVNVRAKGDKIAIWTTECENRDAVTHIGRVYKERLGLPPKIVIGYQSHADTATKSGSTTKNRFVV
Sequence of Eukaryotic translation initiation factor 4E (Mus musculus) + Eukaryotic translation initiation factor 4 gamma 1 (Homo sapiens) (Q04637 whole entry, looked up, the tested form may be a part): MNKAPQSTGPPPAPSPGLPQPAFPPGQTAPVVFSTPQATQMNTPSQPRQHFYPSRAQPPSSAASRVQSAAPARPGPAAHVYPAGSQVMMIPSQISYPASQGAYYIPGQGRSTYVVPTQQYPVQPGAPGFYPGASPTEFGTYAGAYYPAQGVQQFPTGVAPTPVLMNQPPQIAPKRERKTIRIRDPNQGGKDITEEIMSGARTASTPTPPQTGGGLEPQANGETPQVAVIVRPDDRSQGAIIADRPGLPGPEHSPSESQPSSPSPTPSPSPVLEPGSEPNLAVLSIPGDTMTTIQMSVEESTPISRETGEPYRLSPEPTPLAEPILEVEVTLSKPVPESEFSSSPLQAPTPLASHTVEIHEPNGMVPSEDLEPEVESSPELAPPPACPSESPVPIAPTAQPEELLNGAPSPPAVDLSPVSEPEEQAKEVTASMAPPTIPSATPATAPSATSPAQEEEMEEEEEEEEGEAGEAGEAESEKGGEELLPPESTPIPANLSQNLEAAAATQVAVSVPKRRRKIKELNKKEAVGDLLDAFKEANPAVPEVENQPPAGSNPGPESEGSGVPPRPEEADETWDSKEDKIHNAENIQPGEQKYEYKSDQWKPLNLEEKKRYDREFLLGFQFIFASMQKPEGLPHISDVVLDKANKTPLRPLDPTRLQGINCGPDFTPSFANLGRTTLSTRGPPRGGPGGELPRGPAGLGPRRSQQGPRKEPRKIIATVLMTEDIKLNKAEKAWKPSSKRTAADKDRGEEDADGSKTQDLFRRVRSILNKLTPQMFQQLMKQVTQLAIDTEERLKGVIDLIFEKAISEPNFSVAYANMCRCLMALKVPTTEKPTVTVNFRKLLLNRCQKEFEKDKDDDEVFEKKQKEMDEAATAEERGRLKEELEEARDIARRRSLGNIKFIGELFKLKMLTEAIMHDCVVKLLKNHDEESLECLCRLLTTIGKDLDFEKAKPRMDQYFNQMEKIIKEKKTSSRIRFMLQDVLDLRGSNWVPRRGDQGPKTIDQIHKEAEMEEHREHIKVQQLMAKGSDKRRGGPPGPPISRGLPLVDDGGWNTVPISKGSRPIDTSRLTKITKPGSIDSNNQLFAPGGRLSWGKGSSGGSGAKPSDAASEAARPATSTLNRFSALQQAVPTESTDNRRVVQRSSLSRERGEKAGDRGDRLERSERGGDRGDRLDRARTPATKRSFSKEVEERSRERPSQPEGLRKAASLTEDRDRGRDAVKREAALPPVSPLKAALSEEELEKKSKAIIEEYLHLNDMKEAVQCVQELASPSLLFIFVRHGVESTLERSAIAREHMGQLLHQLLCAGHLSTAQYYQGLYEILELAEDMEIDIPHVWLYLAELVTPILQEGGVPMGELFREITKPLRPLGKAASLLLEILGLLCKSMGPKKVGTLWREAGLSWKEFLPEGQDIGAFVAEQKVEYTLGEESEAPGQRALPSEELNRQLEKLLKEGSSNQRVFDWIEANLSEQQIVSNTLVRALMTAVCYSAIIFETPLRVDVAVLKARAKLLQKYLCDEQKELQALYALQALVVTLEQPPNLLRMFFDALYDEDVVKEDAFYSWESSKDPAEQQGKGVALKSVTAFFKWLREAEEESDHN

inhibition, inactive:
O=C(N/N=C/c1ccc([N+](=O)[O-])cc1)c1c[nH]c2ccccc12 -2.85%
C=CCn1c(SCC(=O)NCc2ccccc2)nnc1-c1cc(Br)ccc1O 4.21%
CCOC(=O)c1c(N)sc2c1CCCC2=O -0.22%
CC(C)(C)NC(=O)NC(=O)COC(=O)Cc1c(F)cccc1Cl 0.46%
COC(=O)c1cc2n(n1)CCCNC2=O 2.7%
O=C(C1CCCN1S(=O)(=O)c1ccc(Br)cc1)N1CCOCC1 (configuration not stated) -1.1%
COc1ccc(-c2ccc(OC(=O)NC3CCS(=O)(=O)C3)cc2)cc1 (configuration not stated) 2.9%
CCOc1ccccc1/C=N/NC(=O)CNC(=O)COc1ccccc1 0.46%
Cc1ccc(N(C(=O)C(F)(F)F)C(C(=O)NC2CCCCC2)c2ccncc2)cc1C (configuration not stated) 4.58%
O=C(CSC(=S)N1CCOCC1)c1ccccc1 9.18%
COc1cc2c(cc1OC)CC1(CCCCC1)N=C2 -2.07%
CC1CCN(CC(=O)c2c[nH]c3ccccc23)CC1 -20.8%
Cc1ccc(NC(=O)/C(=C\c2ccccc2)NC(=O)c2ccco2)cc1 -2.75%
O=C(Cc1cccs1)Nc1nnc(C2CC2)s1 -4.66%
CCOC(=O)N1CCC(=NNC(N)=O)CC1 2.99%
Cc1ccc(SCC(=O)Nc2ccc3c(c2)OCCO3)cc1 0.94%
Cc1c(Cl)cccc1NC(=O)CC1SC(=NCC2CCCO2)NC1=O (configuration not stated) 1.68%
Cc1cc(C(=O)NNC(=S)NC(C)c2ccccc2)cs1 (configuration not stated) -0.45%
CCn1c(NC(=O)c2nn(C)cc2Br)nc2ccccc21 2.02%
N#CCCCn1c(O)c(N=NC(=O)C(O)c2ccccc2)c2ccccc21 (configuration not stated) 1.55%
COc1cc(C(=S)N2CCOCC2)ccc1O -0.65%
Cc1ccnc(NC(=O)CCCOc2ccccc2)c1 3.5%
Cn1c(S(=O)(=O)O)nc2ccccc21 3.14%
Cc1ccnc(NC(=O)C(C)N2C(=O)c3ccccc3C2=O)c1 (configuration not stated) 1.43%
C=C1CCN([C@H](C(=O)NCc2cc(OC)c(OC)c(OC)c2)C(C)C)S(=O)(=O)c2ccccc21 -2.58%
C=CCn1c(-c2sc(-c3ccccc3)nc2C)n[nH]c1=S 3.95%
Cc1ccc(Nc2nc(N)nc(CSc3nnc(C)s3)n2)cc1 3.78%
C/C(CC(=O)Nc1ccc(C)cc1C)=N\NC(=O)C(C)C -1.71%
CC(Sc1nnnn1C)C(=O)NC(=O)NC1CCCCC1 (configuration not stated) 3.38%
C=CCn1c(-c2ccccc2OCC)n[nH]c1=S -7.58%
COC(=O)c1cc(NC(=O)c2cc(C(C)(C)C)nn2Cc2cccc(C)c2)ccc1N1CCOCC1 -1.37%
CCCCn1c(O)c(N=NC(=O)Cn2c(C(F)(F)F)nc3ccccc32)c2ccccc21 16%
O=C1C(Cc2ccc(O)cc2)NC(=S)N1Cc1ccccc1 (configuration not stated) 4.64%
Cc1ccc(-n2ccc(=O)c(C(=O)O)n2)cc1 1.06%
COC(=O)c1ccc(CSc2nc3ccccc3c(=O)n2-c2cccc(OC)c2)o1 2.4%
O=S(=O)(NCCOc1cccc2cccnc12)c1ccc(F)cc1 -10.8%
O=S(=O)(c1ccc(Cl)cc1)N1CCCN(c2ccc(C(F)(F)F)cn2)CC1 2.55%
CN(C)CCCN(Cc1cc2cc3c(cc2[nH]c1=O)OCCO3)C(=O)NC1CCCCC1 2.76%
COc1ccc(N2CCN(C(=S)Nc3ccc(S(N)(=O)=O)cc3)CC2)cc1 2.56%
Cc1ccc(NC(=O)Nc2cc(-c3ccccc3)nn2C)cc1Cl 1.28%
CCOC(=O)C1=NN(c2ccc(Cl)cc2)/C(=C/C2=NCCc3cc(OC)c(OC)cc32)S1 2.69%
CC1=C/C(=N\OS(=O)(=O)c2ccccc2)C=CC1=O 17.7%
CCCn1nc(NS(=O)(=O)c2ccccc2)c2cc3cc(C)ccc3nc21 0.92%
Cc1cc(-c2n[nH]c(=S)n2/N=C/c2ccco2)n[nH]1 -0.15%
COc1ccc(NC(=O)Nc2ccc3nc(C)c(C)nc3c2)cc1 3.88%
CCOc1ccc(-n2cnc3c(=O)[nH]c(N)nc32)cc1 -1.7%
COc1ccc(NC(=O)c2oc3ccc(S(=O)(=O)N4CCOCC4)cc3c2C)cc1 -0.4%
O=C(N/N=C/c1ccc([N+](=O)[O-])o1)c1cccc(S(=O)(=O)N2CCOCC2)c1 0.27%
Cc1ccc(S(=O)(=O)NNC(=S)NC(C)(C)C)cc1 2.84%
Cc1cc(C)n(-c2nnc(N3CCN(c4ccccc4)CC3)nn2)n1 1.58%
O=C(CSc1nnc(-c2ccc([N+](=O)[O-])cc2)o1)Nc1ccccn1 -0.57%
S=C(NCCc1ccccc1)N1CCn2cccc2C1c1ccncc1 (configuration not stated) -2.42%
O=C(NNC1=NCCC1)c1cccc(S(=O)(=O)N2CCCCC2)c1 6.05%
N#C/C(C(=O)N1CCOCC1)=C1/SC(Cc2ccc(F)cc2)C(=O)N1c1ccccc1 (configuration not stated) 2.54%
CC(C)(C)NC(=O)Cn1cnc2cc([N+](=O)[O-])ccc2c1=O 6.94%
Cc1cccc2cc3c(N)c(C(=O)N4CCCc5ccccc54)sc3nc12 -0.81%
CCN1CCN(C(c2cccnc2)c2cc(Cl)c3cccnc3c2O)CC1 (configuration not stated) 15.4%
CSc1nnnn1-c1c(C)cc(C)cc1C -8.98%
COc1ccc(C2C(C(=O)N3CCN(c4ccc(OC)cc4)CC3)c3ccccc3C(=O)N2C)cc1 (configuration not stated) -1.58%
Cc1ccc(C)c(SCc2nc3sc(C(=O)O)c(C)c3c(=O)[nH]2)c1 -9.58%
COc1ccc(/C(N)=N/OC(=O)CCCc2ccccc2)cc1 -2.25%
COCCn1c(C)cc(C(=O)CSc2nc3ccccc3c(=O)n2C(C)COC)c1C (configuration not stated) -1.77%
CCCn1nc2cc(C(=O)NCc3ccccc3)ccc2c1OCC 5.83%
Cc1ccc(S(=O)(=O)N2CCN(S(=O)(=O)N3CCOCC3)CC2)cc1 0.52%
CC(NCc1nc2ccccc2n1C)C12CC3CC(CC(C3)C1)C2 (configuration not stated) 3.84%
COc1ccccc1-n1ccnc1SCC(=O)NC(C)(C)C -3.84%
Cc1ccc(OCc2n[nH]c(=S)n2-c2ccc(C)cc2)cc1 0.42%
Cc1nn(CC(=O)N/N=C/c2ccc(F)cc2)c(C)c1[N+](=O)[O-] 10.1%
COc1ccnc(Oc2ccccc2)n1 15.9%
CCN(Cc1ccccc1)C(=O)CN1C(=S)NC(C)(C)CC1C (configuration not stated) -8.44%
COc1ccc(/C=C/C(=O)Nc2ccc(C)cc2)cc1S(=O)(=O)N1CCOCC1 -7.24%
Cc1c(Cl)cccc1NC(=S)NCc1ccc2c(c1)OCO2 3.45%
CCSc1nc(C)c(CCOc2cccc(C)c2)c(=O)[nH]1 -0.93%
CC(C)(C)c1ccc(/C=C2\SC(=O)N=C2N)cc1 2.64%
CC(C)N(C(=O)c1ccc(-c2ccccc2F)cc1)C(C)C 6.78%

inhibition, active:
COCc1c(N)c(C)nc(Cl)c1C#N 33.5%
Cc1ccc(N2C(=O)c3ccccc3C2(O)c2ncc[nH]2)cc1 (configuration not stated) 55.4%
COCC(C)n1c(SCc2ccc(C(=O)OC)o2)nc2ccccc2c1=O (configuration not stated) 56%
CCOc1cc(C(=S)N2CCOCC2)ccc1O 30.5% [fluorescence artefact?]
S=c1[nH]nc(-c2ccco2)n1/N=C/c1ccc(Br)s1 49.9%
O=c1[nH]c2ccccc2n2c(-c3ccccc3)nnc12 52.5% [fluorescence artefact?]
COCCNC(=O)Nc1ccc2nc(-c3ccco3)c(-c3ccco3)nc2c1 53.1%
COc1ccc([C@H]2[C@H](C(C)=O)N3N=Cc4ccccc4C3C23C(=O)OC(C)(C)OC3=O)cc1 (some centres not stated) 34.6%
COc1ccc(Cc2nnc(NC(=O)Cc3cccs3)s2)cc1 30.8%
Oc1c(Cl)cc(Cl)c(Cl)c1Cc1c(O)c(Cl)cc(Cl)c1Cl 46.2%
Cc1ccc(C)c2c1cc(C)c1nnc(SCC(=O)Nc3cccc(C(=O)O)c3)n12 92.4%
O=C1c2ccccc2C(O)N1Cc1ccccc1Cl (configuration not stated) 43.6%
Cc1ccc(-c2nc(SCC(=O)Nc3ccccc3OC(F)F)c3c(C)c(C(=O)O)sc3n2)cc1 34.5%
COC(=O)Cn1c(O)c(N=NC(=O)OC)c2ccccc21 94.3%
O=S(=O)(NCCc1ccc(F)cc1)c1cccc2cccnc12 68.5%
Nc1ccc2nc3c(=O)[nH]c(=S)[nH]c3nc2c1 55.7%
Cc1c(C(=O)N/N=C/c2ccccc2)[nH]c2c([N+](=O)[O-])cccc12 94.2%

— PubChem BioAssay AID782 (Emory University Molecular Libraries Screening Center, 2007)
